Source: PubChem BioAssay (NCATS)
Records with an inconclusive call do not appear. Activity calls are given as the source filed them. Calls come from the whole dose curve; as a rule, active = well fitted cell-killing curve with a large enough effect; inconclusive = small, poorly fitted or top-dose-only effect, or effect the other way; inactive = flat fitted curve, though single readings scatter.

Assays:
Assay in all cases: Primary qHTS to identify gynecologic anti-cancer compounds using libraries of approved drugs and bioactive compounds (AID 1345084); note: nearly all actives have a fitted effect of over 55% in size
[1] = test system: C33A; settings: Gynecologic cancer cell panel viability, ATPlite luminescence, 48 h; series mostly up to 57.5 µM
In short: (§1)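 Luminescence from the ATPlite ATP-monitoring reagent indicates viable cell number; lower signal means cytotoxicity. Cells received compound 16 h after seeding and were exposed for 48 h across five concentrations.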

[2] = test system: CAOV3; settings: Gynecologic cancer cell panel viability, ATPlite luminescence, 48 h; series mostly up to 57.5 µM
In short: as §1

[3] = test system: CASKI; settings: Gynecologic cancer cell panel viability, ATPlite luminescence, 48 h; series mostly up to 57.5 µM
In short: as §1

[4] = test system: Es-2; settings: Gynecologic cancer cell panel viability, ATPlite luminescence, 48 h; series mostly up to 57.5 µM
In short: as §1

[5] = test system: HeLa; settings: Gynecologic cancer cell panel viability, ATPlite luminescence, 48 h; series mostly up to 57.5 µM
In short: as §1

[6] = test system: Hek293T; settings: Gynecologic cancer cell panel viability, ATPlite luminescence, 48 h, control line for the selectivity index; series mostly up to 57.5 µM
In short: as §1

[7] = test system: JEG-3; settings: Gynecologic cancer cell panel viability, ATPlite luminescence, 48 h; series mostly up to 57.5 µM
In short: as §1

[8] = test system: OV90; settings: Gynecologic cancer cell panel viability, ATPlite luminescence, 48 h; series mostly up to 57.5 µM
In short: as §1

[9] = test system: PA-1; settings: Gynecologic cancer cell panel viability, ATPlite luminescence, 48 h; series mostly up to 57.5 µM
In short: as §1
% is set by controls: 0 for no effect and ±100 for the full control effect.

Cc1cnc(-c2ccccc2C(C)C)nc1NCc1ccc(-n2ccnn2)cc1
inactive: Potency [1] | Potency [2] | Potency [3] | Potency [4] | Potency [5] | Potency [6] | Potency [7] | Potency [8] | Potency [9]

COc1ccc(S(=O)(=O)N2CCC[C@H]2C(=O)Nc2cc(C)cc(C)c2)cc1
inactive: Potency [1] | Potency [2] | Potency [3] | Potency [4] | Potency [5] | Potency [6] | Potency [7] | Potency [8] | Potency [9]

CNC(=O)c1ccc2c(c1)CCO[C@H]2CCN1CCN(c2ccc(OC)cc2)CC1
inactive: Potency [1] | Potency [2] | Potency [3] | Potency [4] | Potency [5] | Potency [6] | Potency [7] | Potency [8] | Potency [9]

Cc1cccc(-c2[nH]ncc2-c2ccc(F)c(-c3cnn(CCO)c3)c2)n1
inactive: Potency [1] | Potency [2] | Potency [3] | Potency [4] | Potency [5] | Potency [6] | Potency [7] | Potency [8] | Potency [9]

C=C1CC2OC(=O)C(=C)C2C(O)/C=C(\C)CCC1O (stereo unspecified)
inactive: Potency [1] | Potency [2] | Potency [3] | Potency [4] | Potency [5] | Potency [6] | Potency [7] | Potency [8] | Potency [9]

CNC(=O)[C@@H](c1ccccc1)N1CCc2cc(OC)c(OC)cc2[C@@H]1CCc1ccc(C(F)(F)F)cc1
inactive: Potency [1] | Potency [2] | Potency [3] | Potency [4] | Potency [5] | Potency [6] | Potency [7] | Potency [8] | Potency [9]

C[C@H]1CC[C@@]2(OC1)O[C@H]1CC3[C@@H]4CC[C@@H]5C[C@@H](O[C@@H]6O[C@H](CO)[C@@H](O[C@@H]7O[C@H](CO[C@@H]8OC[C@@H](O)[C@H](O)[C@H]8O)[C@@H](O[C@@H]8O[C@H](CO)[C@H](O)[C@H](O)[C@H]8O)[C@H](O)[C@H]7O)[C@H](O)[C@H]6O)CC[C@]5(C)C4CC[C@]3(C)[C@H]1[C@@H]2C (stereo partly specified)
inactive: activity change, negative = cytotoxicity [1] -0.589% [at 11.6 µM] | activity change, negative = cytotoxicity [2] 0.154% [at 11.6 µM] | activity change, negative = cytotoxicity [3] -0.139% [at 11.6 µM] | activity change, negative = cytotoxicity [4] -0.634% [at 11.6 µM] | activity change, negative = cytotoxicity [5] 17.3% [at 11.6 µM] | activity change, negative = cytotoxicity [6] -0.448% [at 11.6 µM] | activity change, negative = cytotoxicity [7] -1.5% [at 11.6 µM] | activity change, negative = cytotoxicity [8] -9.4% [at 11.6 µM] | activity change, negative = cytotoxicity [9] -0.202% [at 11.6 µM]

O=C(Nc1ccc2[nH]c(=O)oc2c1)C(=O)N1CCC(Cc2ccc(F)cc2)CC1
inactive: Potency [1] | Potency [2] | Potency [3] | Potency [4] | Potency [5] | Potency [6] | Potency [7] | Potency [8] | Potency [9]

CC(C)c1c(O)ccc2c1CC[C@H]1C(C)(C)CCC[C@]21C
inactive: Potency [1] | Potency [2] | Potency [3] | Potency [4] | Potency [5] | Potency [6] | Potency [7] | Potency [8] | Potency [9]

C=C1C(=O)O[C@@H]2[C@H]1CCC(C)=C(CCC(=O)O)[C@@]2(C)O
inactive: Potency [1] | Potency [2] | Potency [3] | Potency [4] | Potency [5] | Potency [6] | Potency [7] | Potency [8] | Potency [9]

O=C(NCc1ccccc1-c1ccccc1C(=O)NCCc1ccccn1)OCc1ccccc1
inactive: Potency [1] | Potency [2] | Potency [3] | Potency [4] | Potency [5] | Potency [6] | Potency [7] | Potency [8] | Potency [9]

Cn1ncc2cc(-c3cnc(N)c(Cl)c3N3CCC4(CCNC4=O)CC3)ccc21
inactive: Potency [1] | Potency [2] | Potency [3] | Potency [4] | Potency [5] | Potency [6] | Potency [7] | Potency [8] | Potency [9]

O=C1c2ccc(Nc3ccc(F)cc3F)cc2CCc2ccc(OCC(O)CO)cc21 (stereo unspecified)
inactive: Potency [1] | Potency [2] | Potency [3] | Potency [4] | Potency [5] | Potency [6] | Potency [7] | Potency [8] | Potency [9]

Cc1cn2c(n1)Cc1ccc(Cl)cc1C(c1ccc(N)cc1)=N2
inactive: Potency [1] | Potency [2] | Potency [3] | Potency [4] | Potency [5] | Potency [6] | Potency [7] | Potency [8] | Potency [9]

O=C1COc2nccc(-c3ccccc3F)c2CN1Cc1cc(C(F)(F)F)cc(C(F)(F)F)c1
inactive: Potency [1] | Potency [2] | Potency [3] | Potency [4] | Potency [5] | Potency [6] | Potency [7] | Potency [8] | Potency [9]

C=C1/C(=C/C=C2\CCC[C@@]3(C)C2CCC3[C@H](C)/C=C/[C@@H](O)C2CC2)C[C@@H](O)C[C@@H]1O (stereo partly specified)
inactive: Potency [1] | Potency [2] | Potency [3] | Potency [4] | Potency [5] | Potency [6] | Potency [7] | Potency [8] | Potency [9]

O=C(/C=C/c1ccccc1O)O[C@@H]1O[C@H](CO)[C@@H](O)[C@H](O)[C@H]1O
inactive: Potency [1] | Potency [2] | Potency [3] | Potency [4] | Potency [5] | Potency [6] | Potency [7] | Potency [8] | Potency [9]

CC(=O)O[C@@H]1C[C@]2(C)[C@@]3(CCC4[C@@]5(C)CC[C@H](O[C@@H]6O[C@H](C(=O)O)[C@@H](O)[C@H](OC7OC(CO)C(O)C(O)[C@H]7O[C@@H]7O[C@@H](C)[C@H](O)[C@@H](O)[C@H]7O[C@@H]7OC[C@](O)(CO)[C@H]7O)[C@H]6OC6OC(CO)C(O)C(O)C6O)C(C)(C)C5CC[C@]42C)OC[C@@]12CCC(C)(C)CC23 (stereo partly specified)
inactive: activity change, negative = cytotoxicity [1] 2.65% [at 6.55 µM] | activity change, negative = cytotoxicity [2] 0.174% [at 6.55 µM] | activity change, negative = cytotoxicity [3] 16.9% [at 6.55 µM] | activity change, negative = cytotoxicity [4] -3.44% [at 6.55 µM] | activity change, negative = cytotoxicity [5] -0.755% [at 6.55 µM] | activity change, negative = cytotoxicity [6] -10.7% [at 6.55 µM] | activity change, negative = cytotoxicity [7] -4.85% [at 6.55 µM] | activity change, negative = cytotoxicity [8] -14.9% [at 6.55 µM] | activity change, negative = cytotoxicity [9] -13% [at 6.55 µM]

N#Cc1cccc(C(=O)Nc2cc(-c3ccccc3)nn2-c2ccccc2)c1
inactive: Potency [1] | Potency [2] | Potency [3] | Potency [4] | Potency [5] | Potency [6] | Potency [7] | Potency [8] | Potency [9]
